Test results from PubChem BioAssay AID1159580 (chemical genetic matrix, 2015).
Out of some 5,500 compounds screened, about 2,000 (36%) were called active. Inconclusive results (about 18%) are left out. Rule as the data show it: active = normalized growth mostly below about 0.91 (no sharp cut-off); inconclusive = no clear call, values can overlap the other calls; inactive = mostly above about 0.92. This is one part of the list.

Experiment: chemical genetic growth profiling, strain panel (AID 1159580);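 also: tested at 20 µM; growth read once vehicle control cultures reached saturation at 30 °C; 1 = growth at the plate median or of vehicle wells; lower values mean less growth of the strain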
Conditions: S. cerevisiae deletion strains, growth OD

Measured: normalized growth

O=C(O)c1cc(O)c2c(c1)C(=O)c1cc(O)cc(O)c1C2=O
active: locus YDL185W, strain tfp1, stronger effect = lower value 0.842 | locus YDR502C, strain sam2, stronger effect = lower value 0.903 | locus YER110C, stronger effect = lower value 0.881 | locus YHR030C, strain SLT2, stronger effect = lower value 0.913 | locus YIL125W, strain kgd1, stronger effect = lower value 0.915 | locus YJL168C, strain set2, stronger effect = lower value 0.912 | locus YKL068W, stronger effect = lower value 0.913 | locus YKL085W, strain MDH1 (second series), stronger effect = lower value 0.888 | locus YKL085W, strain MDH1, stronger effect = lower value 0.888 | locus YKR001C, strain vps1, stronger effect = lower value 0.838 | locus YLR418C, strain cdc73, stronger effect = lower value 0.766 | locus YML032C, strain rad52, stronger effect = lower value 0.899 | locus YML124C, strain tub3, stronger effect = lower value 0.93 | locus YNL250W, strain rad50, stronger effect = lower value 0.863 | locus YNL298W, strain CLA4, stronger effect = lower value 0.894 | locus YOR144C, strain elg1, stronger effect = lower value 0.91 | locus YPR167C, strain met16, stronger effect = lower value 0.91
inactive: locus YBR021W, strain FUR4, stronger effect = lower value 0.97 | locus YBR229C, strain ROT2, stronger effect = lower value 0.92 | locus YCL029C, strain bik1, stronger effect = lower value 0.932 | locus YDL035C, strain GPR1, stronger effect = lower value 0.908 | locus YDL074C, strain BRE1, stronger effect = lower value 0.933 | locus YDL101C, strain DUN1, stronger effect = lower value 0.931 | locus YDL192W, strain arf1, stronger effect = lower value 0.926 | locus YDR101C, strain arx1, stronger effect = lower value 0.948 | locus YDR150W, strain NUM1, stronger effect = lower value 0.939 | locus YDR162C, strain NBP2, stronger effect = lower value 0.873 | locus YDR318W, strain mcm21, stronger effect = lower value 0.93 | locus YDR388W, stronger effect = lower value 0.938 | locus YEL061C, strain CIN8, stronger effect = lower value 0.934 | locus YER155C, strain BEM2, stronger effect = lower value 0.968 | locus YER167W, strain BCK2, stronger effect = lower value 0.939 | locus YGL078C, strain dbp3, stronger effect = lower value 0.954 | locus YGL086W, strain mad1, stronger effect = lower value 0.971 | locus YGL248W, strain PDE1, stronger effect = lower value 0.956 | locus YGR135W, strain pre9, stronger effect = lower value 0.923 | locus YGR252W, strain gcn5, stronger effect = lower value 0.816 | locus YHR079C, strain IRE1 (second series), stronger effect = lower value 0.949 | locus YHR094C, strain hxt1, stronger effect = lower value 0.938 | locus YHR129C, strain ARP1, stronger effect = lower value 0.957 | locus YHR200W, strain rpn10, stronger effect = lower value 0.939 | locus YIL066C, strain RNR3, stronger effect = lower value 0.923 | locus YIL073C, strain SPO22, stronger effect = lower value 0.914 | locus YIR030C, strain dcg1, stronger effect = lower value 0.939 | locus YJL095W, strain BCK1, stronger effect = lower value 0.945 | locus YJL134W, strain LCB3, stronger effect = lower value 0.95 | locus YJL187C, strain SWE1 (second series), stronger effect = lower value 0.952 | locus YJR043C, strain POL32, stronger effect = lower value 0.864 | locus YKL009W, strain mrt4, stronger effect = lower value 0.967 | locus YKL190W, strain CNB1, stronger effect = lower value 0.95 | locus YLR039C, strain RIC1, stronger effect = lower value 0.879 | locus YLR058C, strain SHM2, stronger effect = lower value 0.91 | locus YLR102C, strain apc9, stronger effect = lower value 0.945 | locus YLR262C, strain YPT6, stronger effect = lower value 0.814 | locus YLR268W, strain sec22, stronger effect = lower value 0.938 | locus YLR330W, strain CHS5, stronger effect = lower value 0.926 | locus YLR342W, strain FKS1 (second series), stronger effect = lower value 0.921 | locus YLR371W, strain rom2, stronger effect = lower value 0.945 | locus YML016C, strain PPZ1, stronger effect = lower value 0.944 | locus YMR078C, strain ctf18, stronger effect = lower value 0.939 | locus YMR223W, strain ubp8, stronger effect = lower value 0.92 | locus YMR307W, strain GAS1, stronger effect = lower value 0.872 | locus YNL067W, strain RPL9B, stronger effect = lower value 0.977 | locus YNL153C, strain GIM3, stronger effect = lower value 0.955 | locus YNL233W, strain BNI4, stronger effect = lower value 0.95 | locus YNL271C, strain bni1, stronger effect = lower value 0.93 | locus YNL307C, strain MCK1, stronger effect = lower value 0.931 | locus YNL322C, strain KRE1, stronger effect = lower value 0.94 | locus YNR052C, strain pop2, stronger effect = lower value 0.977 | locus YOL006C, strain TOP1, stronger effect = lower value 1.02 | locus YOL012C, strain htz1 0.738 | locus YOL147C, strain pex11, stronger effect = lower value 0.939 | locus YOR061W, strain CKA2, stronger effect = lower value 0.916 | locus YOR069W, strain VPS5, stronger effect = lower value 0.957 | locus YOR136W, strain idh2, stronger effect = lower value 0.929 | locus YOR184W, strain ser1, stronger effect = lower value 0.893 | locus YOR316C, strain cot1, stronger effect = lower value 0.94 | locus YPL241C, strain CIN2, stronger effect = lower value 0.943 | locus YPR119W, strain clb2, stronger effect = lower value 0.951 | locus YPR141C, strain kar3, stronger effect = lower value 0.916 | locus YPR163C, strain tif3, stronger effect = lower value 0.938 | strain wtn01, stronger effect = lower value 0.948
